Calb FLC – affects C. albicans growth with fluconazole; C. albicans CaCi-2 (fluconazole-resistant clinical isolate) + fluconazole, Alamar Blue growth, 48 h; growth inhibition, % (no concentration beside the values); actives 0.57% (n = 300,000); AID 1979;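 active = growth inhibition above about 58% in most replicates, limit read from the data, passing the limit was not always enough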;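 also: all wells also contain fluconazole at 8 µg/ml as a sub-toxic cotreatment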
TIM10 inh – inhibits growth of TIM10 yeast strain | S. cerevisiae TIM10 strain growth, BacTiter-Glo luminescence, 24 h | inhibition, % at 10 µM | actives 1.4% (n = 330,000);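 active = inhibition of 40% or more at the single tested concentration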;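 also: wild-type TIM10 isogenic control strain grown at permissive 25 °C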
tim10-1 inh – inhibits growth of tim10-1 mutant yeast; actives 2.2% (n = 330,000); inhibition, % at 20 µM; S. cerevisiae tim10-1 ts strain growth, BacTiter-Glo, 24 h;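 active = inhibition of at least 40%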;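 also: mutant grown at 25 °C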
SKKanGAS inh – inhibitors of SKKanGAS S. pyogenes growth in kanamycin (SK-promoter or general growth effect) | inhibition, % at 7.5 µM | actives 1.3% (n = 300,000) | AID 1662 | BacTiter-Glo, 6 h;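 active = mean replicate score, as percent of positive control median, at least 50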;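 also: strain carries kanamycin resistance gene driven by streptokinase promoter and grows in 40 µg/ml kanamycin; loss of luminescence reflects streptokinase promoter inhibition or plain growth inhibition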
PfHsp90 yeast 2 – reduces growth (ATP signal) of yeast expressing P. falciparum Hsp90; S. cerevisiae expressing PfHsp90, BacTiter-Glo ATP, 48 h; yeast lacking PDR1 and PDR3 efflux regulators; inhibition, % at 9.4 µM; actives 0.32% (n = 310,000);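 active = every replicate shows inhibition above about 80%, whatever the replicate mean, limit read from the data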
tim23-1 inh – growth inhibitors of tim23-1 mutant yeast; S. cerevisiae tim23-1 growth, BacTiter-Glo luminescence, 24 h; inhibition, % at 20 µM; actives 1.3% (n = 330,000); AID 463212;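 active = growth inhibition of the mutant yeast at or above 50%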;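 also: temperature-sensitive mutant grown at 25 °C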
tim10 confirm – TIM10 yeast growth inhibition, confirmed | inhibition, % at 10 µM | S. cerevisiae tim10 strain growth, BacTiter-Glo luminescence, 24 h | shares compounds with TIM10 inh | actives 63% (n = 4,600);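 active = inhibition of yeast growth at or above a set limit in either of two replicates at 10 µM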; also: this counterscreen used the strain with wild-type TIM10
Hits are given with their value; – = inactive; ? = inconclusive; · = no result shown. An excerpt weighted towards active compounds, which were near 4.7% of everything screened.

SMILES	Calb FLC	TIM10 inh	tim10-1 inh	SKKanGAS inh	PfHsp90 yeast 2	tim23-1 inh	tim10 confirm
COc1ccc(N2CCN(C(=O)CSc3ncnc4scc(-c5ccc(C)cc5)c34)CC2)cc1	–	43.2	–	–	·	–	–
Cc1ccc(-c2cc3cccc[n+]3cc2-c2ccc(C)cc2)cc1	–	50.8	–	–	–	–	52.8
COc1ccccc1N1CCN(C(=O)c2cc(-c3cccc(Cl)c3)on2)CC1	–	42.7	–	–	–	–	30.6
Cc1cccc(-n2c(C)cc(/C=C3\NC(=O)NC3=O)c2C)c1	–	–	–	–	–	–	·
COc1ccc(C(=O)NNC(=O)c2cccc3ccccc23)cc1	·	·	·	·	–	·	·
Clc1ccc(CN=C2Nc3ccccc3CS2)cc1	–	40.9	–	–	–	–	32.5
O=[N+]([O-])c1nn(-c2ccc3c(c2)OCCO3)n(O)c1=NCCCO	?	–	–	–	–	–	·
COc1cc2c(cc1NC(=O)CN(C)Cc1nc3ccccc3c(=O)[nH]1)oc1ccccc12	–	41.7	–	–	·	–	–
O=C(O)c1ccc2c(c1)C1C=CCC1C(c1cc3c(cc1Br)OCO3)N2 (stereo not drawn)	–	–	–	–	–	–	·
CCc1ccc(/C=C2\SC(N3CCCC3)=NC2=O)cc1	–	44.2	–	–	–	–	40.9
O=C(Oc1ccc2c(=O)c(Cl)coc2c1)c1cccnc1	–	45	–	–	–	–	–
Cc1cccc(C(=O)OCC(=O)NCC2COc3ccccc3O2)c1 (stereo not drawn)	·	–	–	·	–	–	·
CCOc1cc(C(=O)N/N=C/c2cn(-c3ccccc3)nc2-c2cc3ccccc3o2)cc(OCC)c1OCC	·	·	·	·	–	·	·
Cc1ccc(OCCC(=O)OC(C)C(=O)Nc2c(C)n(C)n(-c3ccccc3)c2=O)cc1 (stereo not drawn)	–	–	–	–	–	–	·
COc1cc2c(cc1OC)CN(C(=O)CCNC(=O)c1ccc(Br)cc1)CC2	·	–	–	·	–	–	·
Cc1cc(Cl)ccc1OCCNC(=S)NC(=O)c1cccnc1	–	–	–	–	–	–	·
CN(C)CCNc1ncnc2oc(-c3ccccc3)c(-c3ccccc3)c12	–	–	–	–	–	–	·
Cc1cccc(-c2nc(=S)c3c(o2)CCCC3)c1	–	43.6	–	–	·	–	33.0
C=CCn1c(N/N=C/c2ccc(O)cc2)nc2ccccc2c1=O	–	44.9	–	–	–	–	32.2
CCN(CC(=O)Nc1ccccc1C(F)(F)F)C(=O)c1oc2ccc(OC)cc2c1C	–	–	–	–	–	–	·
O=C(c1ccc(Cl)cc1)c1cc(-c2ccccn2)c(N2CCOCC2)s1	–	40.0	–	–	–	–	–
Cc1cccc(NC(=O)CSc2nnc3ccc(-c4ccccn4)nn23)c1	–	–	–	–	–	–	·
O=C(COC(=O)CN1C(=O)C(=O)c2ccccc21)OCN1C(=O)c2ccccc2C1=O	–	47.5	–	–	–	–	–
Cc1ccc([N+](=O)[O-])cc1N=C(c1ccc([N+](=O)[O-])cc1)N1CCOCC1	–	–	–	–	–	–	·
CCCNC(=O)C1CCN(c2cc(-c3ccccc3)nc3ncnn23)CC1	–	–	–	–	–	–	·
SMILES	Calb FLC	TIM10 inh	tim10-1 inh	SKKanGAS inh	PfHsp90 yeast 2	tim23-1 inh	tim10 confirm
CCn1c(CNc2ccc(Cl)cc2)nnc1SCC(=O)OC1CCCCC1	–	45.2	–	–	–	–	–
Cc1ccccc1OCCn1cnc2cc([N+](=O)[O-])ccc2c1=O	–	42.2	–	–	–	–	–
O=C(c1ccc([N+](=O)[O-])cc1)N1CCN(C2=NS(=O)(=O)c3ccccc32)CC1	–	–	–	–	–	–	·
O=C(CSc1ncnc2ccccc12)c1ccc2c(c1)OCCO2	–	47	–	–	–	–	–
CC(C)(C)n1nnnc1C(c1ccncc1)N(Cc1ccccc1)Cc1ccco1 (stereo not drawn)	–	41.5	–	–	–	–	–
COc1ccc(NC(=O)c2ccc(NC(=O)c3nc4nc(C)cc(C)n4n3)cc2)cc1	·	42.5	–	·	–	–	–
CCCn1c(SCC(N)=O)nc2c(c1=O)C1(CCCC1)Cc1ccccc1-2	–	–	–	–	–	–	·
CC(=O)Oc1oc(-c2ccccc2)nc1C=Nc1ccc(N(C)C)cc1	–	44.8	–	–	–	–	–
O=C(c1ccco1)N(Cc1ccccc1)c1cccc([N+](=O)[O-])c1	–	44.2	–	–	–	–	–
O=C(CSc1nccn1Cc1ccccc1)NC1CCCC1	–	–	–	–	–	–	·
CC(C)c1ccccc1OCC(O)CN1CCN(S(=O)(=O)c2ccc([N+](=O)[O-])cc2)CC1 (stereo not drawn)	–	40	–	–	–	–	52
CCOC(=O)c1ccc(NS(=O)(=O)c2c(N)n(C)c(=O)n(C)c2=O)cc1	–	–	–	–	–	–	·
O=C(O)c1ccccc1N=Nc1ccc(O)cc1	–	–	–	–	–	–	·
CCCCOc1c(Br)cc(/C=C2\N=C(C)OC2=O)cc1OCC	–	49.2	–	–	–	–	–
COCCn1c(C)cc(C(=O)COc2ncnc3ccc(Br)cc23)c1C	–	42.7	–	–	–	–	–
CCN=C1S/C(=C\c2ccc(Sc3ccc(Cl)cc3)o2)C(=O)N1CC	–	–	–	–	–	–	·
O=C(CCC(=O)Nc1nnc(C2CCCCC2)s1)NCc1ccccc1	–	54.8	–	–	–	–	–
CC(C)(C)OC(=O)[C@H](Cc1ccccc1)NC(=O)c1[nH]cnc1C(=O)N[C@@H](Cc1ccccc1)C(=O)OCc1ccccc1	–	–	–	–	·	–	·
COCCCNC(=O)/C(C#N)=C/c1cccc(NC(=O)c2ccccc2Cl)c1	–	45.1	–	–	–	–	45.5
CCCC1(c2ccccc2)NC(=O)N(CC(=O)NCC2COc3ccccc3O2)C1=O (stereo not drawn)	·	–	–	·	·	–	·
COC(=O)c1c(NC(=O)c2nc3ccccc3s2)sc2c1CC(C)(C)NC2(C)C	–	55.2	–	–	–	–	36.0
CC(/C=C1\SC(=S)N(NS(=O)(=O)c2ccc(C)cc2)C1=O)=C\c1ccccc1	–	48.2	–	78.3	–	–	–
CCOC(=O)N1CCN(C(=O)c2ccc3c(c2)sc2nc(-c4ccccc4)cn23)CC1	–	44.5	–	–	–	–	52.8
COc1ccc(S(=O)(=O)N(Cc2nc3ccccc3c(=O)[nH]2)C2CCCC2)cc1	–	42.2	–	–	–	–	–
N/C(=N\OC(=O)c1ccc(Cl)cc1)c1ccn[nH]1	–	–	–	–	–	–	·
CC(c1ccccc1)n1cc(C(=O)NCc2cccnc2)nn1 (stereo not drawn)	–	51.3	–	–	–	–	–
O=C(N/N=C/c1nn(-c2ccccc2)cc1-c1ccccc1)c1ccncc1	–	40.4	–	–	–	–	–
